From PubChem BioAssay (NCI) come the findings set out here.

Among the test systems are SK-MEL-2 melanoma; EKVX NSCLC; SN12C renal; UO-31 renal; TK-10 renal; ACHN renal; CAKI-1 renal; CCRF-CEM leukemia; MOLT-4 leukemia; A498 renal.
What all share (test): NCI-60 one-dose screen, 48 h (100 = growth as untreated, 0 = no growth, -100 = all killed)
Holding throughout (settings): 10 µM unless noted

About 83,000 compounds went through this panel and 20% of them were active in at least one assay; those are over-represented in the sample as a whole.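 A percent growth of 40 corresponds to 60% growth inhibition; 0 means no net growth; -100 means all cells died. Active threshold: below 10.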 Unmarked numbers belong to inactive results. Activity calls are given as the source filed them.

Turning to `C[C@H](c1nc2ccc(C#N)cc2[nH]1)[C@H]1CC[C@H]2[C@@H]3CCC4=CC(=O)CC[C@]4(C)[C@H]3CC[C@]12C`, the growth in the assay on SK-MEL-2 melanoma was 84.9%; in the assay on EKVX NSCLC it was 58.4%; in the assay with SN12C renal, 69.5%; in the assay on UO-31 renal, 51.8%; in the assay with TK-10 renal, 95.2%; in the assay on ACHN renal, 80.4%. Besides, the growth in the assay on CAKI-1 renal was 50.8%; with CCRF-CEM leukemia, 46.5%; in the assay with MOLT-4 leukemia it was 49.2%.
Turning to `CCOc1ccc(NC(=O)Nc2ccc(OCC)cc2)cc1`, the growth with SK-MEL-2 melanoma is 121%; in the assay with EKVX NSCLC it was 108%; with SN12C renal it was 104%; in the assay with UO-31 renal, 95.2%; in the assay with TK-10 renal it was 107%; with CAKI-1 renal it was 103%. The growth in the assay on A498 renal was 104%; in the assay with CCRF-CEM leukemia, 107%; with MOLT-4 leukemia, 99.3%.
Regarding `Cc1cc(=O)n(C(=S)Nc2ccc(Cl)cc2)c2cc(O)ccc12`, the growth was 104% in the assay on SK-MEL-2 melanoma; 94.7% in the assay with EKVX NSCLC; 105% with SN12C renal; 72.2% in the assay on UO-31 renal; 116% in the assay on TK-10 renal; 100% with ACHN renal. The values for the growth in the assay with CAKI-1 renal, in the assay on CCRF-CEM leukemia and with MOLT-4 leukemia were 85.1%, 110% and 102%, respectively.
Consider `Cc1cc(N2CCN(CC(=O)Nc3ccc4c(ccn4Cc4ccccc4)c3)CC2)nc(N2CCOCC2)n1`, for which the growth is 93% in the assay with SK-MEL-2 melanoma; 74.8% with EKVX NSCLC; 87% with SN12C renal; 49% with UO-31 renal; 88.2% in the assay with TK-10 renal; 100% in the assay on ACHN renal. Further, the figures for the growth in the assay with CAKI-1 renal, in the assay with CCRF-CEM leukemia and in the assay with MOLT-4 leukemia were 88%, 5.84% (active) and 77.8%, respectively.
As to `COc1ccc(C(=O)C/C(=C\c2ccc(O)c(OC)c2)C(=O)NN)cc1`, the growth in the assay on SK-MEL-2 melanoma is 90.8%; in the assay on EKVX NSCLC, 94%; in the assay with SN12C renal it was 89%; in the assay on UO-31 renal, 67.9%; in the assay with TK-10 renal it was 111%; with ACHN renal, 85.4%. The growth was 77.9% in the assay with CAKI-1 renal, 105% in the assay with A498 renal, 73.8% in the assay on CCRF-CEM leukemia and 87.5% with MOLT-4 leukemia.
Turning to `CCCn1c(=S)sc2c(NNC(C)=O)nc(C)nc21`, the growth with SK-MEL-2 melanoma is 92.5%; with EKVX NSCLC, 88.5%; in the assay with SN12C renal, 101%; in the assay on UO-31 renal it was 90%; in the assay on TK-10 renal, 94.5%; in the assay on CAKI-1 renal, 70.7%. Also, the growth is 78.1% with A498 renal, 88% in the assay with CCRF-CEM leukemia and 114% with MOLT-4 leukemia.
For `COc1nc(/C=C\Nc2ccc3c(c2)OCCOCCOCCOCCO3)nc(OC)n1`, the growth was 108% in the assay on SK-MEL-2 melanoma; 91.8% with EKVX NSCLC; 93.2% in the assay on SN12C renal; 79.5% in the assay with UO-31 renal; 81.9% in the assay on TK-10 renal; 99.8% in the assay with ACHN renal. Further, the growth with CAKI-1 renal was 93.1%; in the assay on CCRF-CEM leukemia, 118%; with MOLT-4 leukemia, 107%.
Take `COc1ccc(C/C(C)=C(\c2ccc(O)cc2)c2ccc(OCCN3CCCCC3)cc2)cc1`: the growth was 114% with SK-MEL-2 melanoma; 90.1% in the assay with EKVX NSCLC; 89.9% in the assay on SN12C renal; 56.6% in the assay with UO-31 renal; 85.2% in the assay with TK-10 renal; 93.1% in the assay with ACHN renal. Besides, the growth with CAKI-1 renal was 104%; with CCRF-CEM leukemia, 54.4%; in the assay on MOLT-4 leukemia, 38.4%.
Consider `c1cc(OCCN2CCCCC2)ccc1CNc1ccc2nc(CCC3CCCCC3)[nH]c2c1`, for which the growth with SK-MEL-2 melanoma was -11.3% (active); in the assay with EKVX NSCLC, 75.8%; with SN12C renal, 64.4%; with UO-31 renal it was -30.4% (active); in the assay on TK-10 renal it was 80.1%; in the assay with CAKI-1 renal it was -28.5% (active). The growth with A498 renal is 10.5%; in the assay on CCRF-CEM leukemia, 5.76% (active); with MOLT-4 leukemia, 7.66% (active).
`O=C(OCc1ccc2c(Cl)cc(Cl)c(O)c2n1)N1CCN(C(=O)c2cc3ccccc3[nH]2)CC1`: the growth with SK-MEL-2 melanoma was 27.2%; in the assay with EKVX NSCLC it was 23.5%; with SN12C renal, 28.1%; in the assay on UO-31 renal it was 4.4% (active); in the assay on TK-10 renal it was 42.6%; with CAKI-1 renal, 17.1%. Also, the growth in the assay on A498 renal was 14.2%; in the assay with CCRF-CEM leukemia, 21%; in the assay on MOLT-4 leukemia it was 20.5%.
For `CCCCCCCCn1ccc2cc(NC(=O)CN=[N+]=[N-])ccc21`, the growth with SK-MEL-2 melanoma is 99.3%; in the assay with EKVX NSCLC, 84.9%; in the assay with SN12C renal it was 107%; in the assay with UO-31 renal it was 70%; with TK-10 renal it was 111%; in the assay with CAKI-1 renal it was 93.3%. For the same molecule, the growth in the assay on A498 renal was 96.7%; in the assay on CCRF-CEM leukemia it was 39%; in the assay with MOLT-4 leukemia, 93.3%.
